HPGD block – qHTS Assay for Inhibitors of HPGD (15-Hydroxyprostaglandin Dehydrogenase); AID 894, 2007; 150,000 tested, 4.3% active; Potency, µM, for the others: at the highest dose activity change, negative = inhibition, most hits filed as inhibitors; purified HPGD, NADH fluorescence kinetic, PGE2 substrate; active means well fitted inhibition curve with a large enough effect, not every such curve was filed as active; inconclusive means small, poorly fitted or top-dose-only effect, or another doubt; inactive means no such curve, though single readings can be large or run the other way; further: potency means the concentration at half of the fitted maximal effect
Target sequence (P15428 whole entry, looked up): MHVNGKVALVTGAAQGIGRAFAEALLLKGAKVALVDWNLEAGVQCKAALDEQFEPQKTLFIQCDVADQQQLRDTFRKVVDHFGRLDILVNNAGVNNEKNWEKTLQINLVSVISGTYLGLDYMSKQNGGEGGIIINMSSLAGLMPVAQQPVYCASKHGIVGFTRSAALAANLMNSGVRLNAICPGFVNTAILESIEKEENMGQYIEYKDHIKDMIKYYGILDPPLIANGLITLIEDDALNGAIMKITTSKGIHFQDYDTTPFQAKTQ
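20 nM HPGD preincubated 15 min at room temperature with compound in 50 mM Tris-HCl pH 8, 0.01% Tween 20. Started with 1 mM NAD+ and 30 uM prostaglandin E2; NADH fluorescence (360/450 nm) read 5 times over 30-s intervals, last minus first.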
PNC assembly inh – High Content Assay for Compounds that inhibit the Assembly of the Perinucleolar Compartment; PC3M PTB-GFP, PNC prevalence imaging, 16 h; stronger effect = lower value; activity change (PNC), negative = inhibition, % at 10 µM; 140,000 tested, 3.1% active; AID 2417, 2010;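 active means readout at or below -70, meaning at least 70% loss of cells showing the perinucleolar compartment, a nuclear body marking cancer cells; inconclusive means readout between -30 and a set limit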;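 further: plate controls were DMSO wells for no effect and camptothecin positive control wells for full effect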
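PC3M cells stably expressing PTB-GFP, 750–1000 cells/well, treated 16 h at 37 °C with compound (23 nl of library stock), in duplicate. After paraformaldehyde fixation and Hoechst stain, imaged at 20x; PNC prevalence scored by image analysis.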
NPSR antagonist – qHTS Assay for Antagonists of the Neuropeptide S Receptor: cAMP Signal Transduction. 220,000 tested, 1% active. Q6W5P4. Potency, µM (titrated, usually from 38.3 µM), for inactives: top-dose activity change, negative = inhibition, most hits filed as inhibitors. CHO-NPSR cells, cAMP TR-FRET, antagonist mode; further: potency means the concentration at half of the fitted maximal effect; nearly all actives have a fitted effect of over 50% in size
ALDH1A1 block – qHTS Assay for Inhibitors of Aldehyde Dehydrogenase 1 (ALDH1A1); Potency, µM (series often up to 75.3 µM), for the others: at the top dose activity, negative = inhibition, actives largely listed as inhibitors; Purified ALDH1A1, NADH fluorescence, propionaldehyde substrate; 220,000 tested, 7.3% active; Aldehyde dehydrogenase 1A1 (Homo sapiens), P00352; active means well fitted inhibition curve with a large enough effect, not every such curve was filed as active; inconclusive means small, poorly fitted or top-dose-only effect, or another doubt; inactive means no such curve, though single readings can be large or run the other way;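 further: potency means the concentration at half of the fitted maximal effect; plate controls were no enzyme wells and a reference inhibitor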
Target sequence (P00352 whole entry, looked up): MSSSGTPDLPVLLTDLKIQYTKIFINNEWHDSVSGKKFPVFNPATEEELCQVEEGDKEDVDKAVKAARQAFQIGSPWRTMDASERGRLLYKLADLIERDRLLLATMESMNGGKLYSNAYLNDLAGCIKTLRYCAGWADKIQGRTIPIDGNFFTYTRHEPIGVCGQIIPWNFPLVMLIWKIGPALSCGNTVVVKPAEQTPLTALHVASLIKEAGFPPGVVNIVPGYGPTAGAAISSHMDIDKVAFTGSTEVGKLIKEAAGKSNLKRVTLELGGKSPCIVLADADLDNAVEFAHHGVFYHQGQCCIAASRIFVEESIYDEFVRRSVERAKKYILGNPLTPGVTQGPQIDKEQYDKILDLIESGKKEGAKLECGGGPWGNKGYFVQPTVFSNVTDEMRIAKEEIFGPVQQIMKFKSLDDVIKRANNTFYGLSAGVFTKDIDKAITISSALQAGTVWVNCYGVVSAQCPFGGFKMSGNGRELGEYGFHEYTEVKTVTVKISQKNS
IMPase cell inh – qHTS Assay for Identifying the Cell-Membrane Permeable IMPase Inhibitors. Inositol monophosphatase 1 (Rattus norvegicus), P97697. CHO-M1 cells, IP1 accumulation, HTRF TR-FRET ratio. inhibition (IP1 accumulation), % at 46.1 µM. 120,000 tested, under 10 active. AID 901, 2007; active means well fitted curve in the direction sought with a large enough effect in the signal ratio, not every such curve was filed as active; inconclusive means small, poorly fitted or top-dose-only effect, or a change in a side signal; inactive means no such curve, though single readings can be large or run the other way; the % refers to the signal ratio;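 further: cells stimulated with carbachol in lithium chloride buffer; plate controls were DMSO basal wells for no effect and reference inhibitor wells for full effect; higher means more IMPase inhibition seen as more IP1 and lower FRET ratio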
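Measured: the HTRF emission ratio (665/620 nm) plus the 620 nm donor channel, each fitted to the Hill equation to give AC50. Cells were CHO-M1 given compounds up to 46 uM and a 30 min carbachol stimulation at 37C.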
IMPase Li cell – qHTS Assay for Identifying the Cell-Membrane Permeable IMPase Inhibitors: Potentiation with Lithium; 210,000 tested, 0.35% active; AID 1457, 2008; Potency, µM (doses to about 59.4 µM), inactives show at the top dose activity, negative = IMPase inhibition, hits mostly inhibitors; CHO-M1 cells, IP1 TR-FRET (IP-One), carbachol + lithium;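 further: IP1 builds up when IMPase is blocked and the TR-FRET signal falls; potency means the concentration at half of the fitted maximal effect; plate controls were basal vehicle for no effect and high inhibitor control for full effect; nearly all actives have a fitted effect of over 50% in size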
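CHO cells stably expressing M1 receptor (2000/well) were cultured 16–30 h, then exposed to compounds with a small lithium addition for 30 min at 37C. IP1 was measured by TR-FRET competition; AC50 from Hill fits.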
Starred values were filed as active, the others as inactive; ? = inconclusive; / = no result given; [ ] = another dose, or the depositor's remark. Compounds with a hit are over-represented: about 11% of the library has one in this group of screens. Unless noted, the call rests on the fitted dose curve; in most records, active means well fitted curve in the direction sought with a large enough effect; inconclusive means small, poorly fitted or top-dose-only effect, or another doubt; inactive means no such curve, though single readings can be large; an effect the other way counts as inactive or inconclusive. Unless noted, on the % scale 0 is the no-effect control and ±100 the full control effect.

SMILES | HPGD block | PNC assembly inh | NPSR antagonist | ALDH1A1 block | IMPase cell inh | IMPase Li cell
COc1cc(-c2nc3cnccn3c2Nc2ccc3c(c2)OCCO3)ccc1O | 22µM* | ? | -27%[46.1 µM] | -15% | -1[1.84 µM] | 24%[38.3 µM]
COc1ccc(-n2c(=O)c3ccccc3n(CC(=O)c3ccccc3)c2=O)cc1OC | / | / | 0% | -13% | / | -10%
Cc1ccc(C2(C)NC(=O)N(CC(=O)Nc3cccnc3Cl)C2=O)cc1 (stereo not drawn) | / | / | 15% | 3.2µM* | / | ?
CN1CCN(C(=O)c2ccc3c(=O)n(Cc4ccc(Cl)cc4)c(=S)[nH]c3c2)CC1 | -19% | -8 | ? | 22µM* | ? | -15%[38.3 µM]
CCCS(=O)(=O)c1csc(C(=O)OC)c1N | / | / | 10% | / | / | /
O=C(c1cccs1)N1CCC2(O)CCCCC2C1c1ccc(F)cc1 (stereo not drawn) | -10% | ? | 4% | -5% | 5 | -4%
COc1cccc2c(=O)n(CC(=O)NCCc3ccccc3)ccc12 | / | / | -6% | / | / | /
Cc1ccc(-n2c(-c3ccco3)n[nH]c2=S)cc1 | / | / | 30% | -16% | / | -7%
COc1cccc(C(=O)NCC2CCN(c3ccc(S(=O)(=O)N4CCOCC4)cc3)CC2)c1 | ? | 24 | -13%[7.67 µM] | ? | 6 | -9%[38.3 µM]
O=P(OC1CCS(=O)(=O)C1)(c1ccccc1)c1ccccc1 (stereo not drawn) | -9% | 13 | -26%[46.1 µM] | -3% | -4 | -4%[38.3 µM]
CN(CC(=O)NCCC1=CCCCC1)S(=O)(=O)c1ccc2c(c1)c(=O)n(C)c(=O)n2C | -10% | -18 | -13%[46.1 µM] | 32µM* | -3 | 5%[38.3 µM]
Cc1nnc(NC(=O)C2CCCO2)s1 (stereo not drawn) | 13µM* | ? | 1% | 8.9µM* | 12 | 8%
COc1cc(NC(=O)C2CCCN(S(=O)(=O)c3cccc4nsnc34)C2)cc(OC)c1 (stereo not drawn) | -17% | 11 | -24%[46.1 µM] | -3% | 9 | 4%[38.3 µM]
CC(=O)NCCC1CCCCN1Cc1nc(Cc2cccc(C(F)(F)F)c2)no1 (stereo not drawn) | / | / | -1% | 10% | / | -2%
CC1CCN(c2nc(-c3ccccc3)c(C#N)c(=O)[nH]2)CC1 | -20% | 31 | 13µM* | ? | -17 | -17%[38.3 µM]
CCc1nnc(NC(=O)c2ccc(OC)cc2OC)s1 | -11% | ? | -15%[46.1 µM] | 7.9µM* | 4 | 18%[38.3 µM]
Cc1cc(C(=O)NCC(=O)O)c(C)o1 | -12% | 15 | -7%[46.1 µM] | 4% | 4 | -4%[38.3 µM]
COCCNC(=O)/C=C/c1c(Cl)cccc1Cl | 13µM* | ? | 4% | -2% | / | 8%
COc1ccc(C2=CC(=O)N(Nc3ccccc3)C2=O)cc1 | / | / | -10% | -5% | / | 20%
CN(c1ccccc1C(=O)Nc1ccccc1C(=O)NCc1ccco1)S(C)(=O)=O | -12% | -117* | 11%[46.1 µM] | -2% | -1 | 4%[38.3 µM]
N#Cc1c(/N=C/c2ccco2)sc2c1CCC2 | -7% | 38 | -6%[46.1 µM] | -5% | 4 | 11%[38.3 µM]
CCN(CC)S(=O)(=O)c1cccc(C(=O)Oc2cccc(NC(=O)c3cccs3)c2)c1 | -15% | -108* | 3% | -9% | / | 11%
CCN(CC)S(=O)(=O)c1cccc(S(=O)(=O)N2CCCCC2)c1 | -1% | ? | -26%[46.1 µM] | 3.5µM* | 16 | 59%[38.3 µM]
S=c1[nH]nc(Nc2ccc(Cl)cc2)s1 | / | / | -3% | / | / | /
COc1ccc(CNC(=O)CN(C(=O)c2ccc(CN3CCOCC3)o2)C2CCCC2)cc1 | -3% | ? | 7%[46.1 µM] | 11µM* | -23[0.369 µM] | 11%
SMILES | HPGD block | PNC assembly inh | NPSR antagonist | ALDH1A1 block | IMPase cell inh | IMPase Li cell
O=C1c2ccccc2C(=O)N1Cc1ccco1 | -6% | 2 | 1%[46.1 µM] | -16% | -3 | 5%[38.3 µM]
CCOc1ccc(CN2CCN(Cc3cnc(N4CCOCC4)s3)CC2CCO)cc1 (stereo not drawn) | / | / | -4% | 1% | / | 8%
OCCN(CC#CCC(O)(c1ccccc1)C1CCCC1)CCO (stereo not drawn) | / | / | 6% | / | / | /
CN(C)c1ccc(S(=O)(=O)NCC(=O)OCC(=O)Nc2cc(Cl)cc(Cl)c2)cc1[N+](=O)[O-] | -3% | 10 | -5% | 14µM* | 1 | -3%
COc1ccc2sc(NC(=O)CC(C)C)nc2c1 | -24% | 24 | -26%[46.1 µM] | 25µM* | 4 | 28%[38.3 µM]
CN(c1ccccc1)S(=O)(=O)c1cccc(C(=O)Nc2ccc3c(c2)CCC3)c1 | -24% | ? | -44% | 10µM* | / | 14%
O=C(OCC(=O)N1CCc2ccccc21)C1=COCCO1 | -12% | ? | -9%[46.1 µM] | 14µM* | -3 | -3%
NC(=O)c1c(NC(=O)CSc2nnc(-c3ccco3)n2-c2ccccc2)sc2c1CCC2 | 28µM* | -10 | ? | ? | ? | -17%[38.3 µM]
C/C(=C\C(=O)c1ccc(Cl)cc1Cl)N(C)C | / | / | 5% | 5.6µM* | / | -8%
CN1CCN(S(=O)(=O)c2ccc(Sc3nnnn3-c3ccccc3)c([N+](=O)[O-])c2)CC1 | -11% | 8 | 27% | -56% | / | -5%
CC(=O)NNC(=S)NC(=O)c1ccc(C)cc1 | / | / | 14% | ? | / | 2%
Cc1ccc2c(C)nc(Nc3nc(CSc4nnnn4-c4ccccc4)cc(=O)[nH]3)nc2c1 | -24% | ? | -18%[46.1 µM] | 4µM* | -5 | -13%
CCCc1ccc(-c2cc(NC(=O)CSc3nnc(N)s3)n(-c3ccccc3)n2)cc1 | / | ? | -20%[46.1 µM] | -2% | ? | /
CCC(=O)N1CCc2cc(S(=O)(=O)N3CCc4ccccc4C3)ccc21 | ? | -17 | -6%[46.1 µM] | ? | -1 | -9%[38.3 µM]
COc1ccccc1CNC(=O)Cn1cccc1 | 16µM* | ? | -27%[46.1 µM] | 5% | -2 | -16%[38.3 µM]
COc1ccc(OC)c(NC(=O)CSc2nnc(CNC(=O)COc3ccc(Cl)cc3)o2)c1 | -14% | ? | ? | 20µM* | -1 | 25%[38.3 µM]
COC(=O)c1c(NC(=O)c2nc3nc(C)cc(C(F)F)n3n2)sc2c1CCC2 | -14% | -5 | -28%[46.1 µM] | 13µM* | 7 | 10%[38.3 µM]
CCS(=O)(=O)C1=NN2C(=N)/C(=C\c3ccc(SCc4ccco4)o3)C(=O)N=C2S1 | / | / | -18% | 1.8µM* | / | 1%
c1ccc2c(c1)[nH]c1c3ccccc3sc21 | / | / | -27% | 4% | / | /
CC(C)OCCCNc1ncc2c(n1)CC(c1ccc(N(C)C)cc1)CC2=O (stereo not drawn) | -17% | 24 | -20%[46.1 µM] | 8.9µM* | 3 | 13%[38.3 µM]
